Activity calls are given as the source filed them. Rule for the calls: active = hit-call score of the fitted dose curve at least 0.9, where 1 is the maximum; inactive = score below 0.9.
What was measured:
[1] = read-out: Macrophage colony-stimulating factor (MCSF), CSF1 (gene 1435); assay: BSK_hDFCGF_MCSF: BioMAP Diversity Plus: hDFCGF Assay for Macrophage colony-stimulating factor (MCSF) Biomarker Activity (AID 2283060); conditions: primary human foreskin fibroblasts; actives raise or lower the signal
Outline: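 M-CSF levels, determined by ELISA, are taken at 24 h after dosing human skin fibroblasts. Responses in either direction are fitted with DMSO serving as the baseline.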

[2] = BSK_hDFCGF_SRB: Viability Assessment in the BioMAP Diversity Plus: hDFCGF Assay (AID 2283061); conditions: primary human foreskin fibroblasts;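 note: cells exposed to compound for 24 h before the read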
Outline: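 Cells were dosed with test chemical, cultured 24 h, fixed with 10% TCA, then stained with 0.1% SRB and read at 560 nm. The fibroblasts were human foreskin primary cells, and DMSO served as baseline.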

[3] = read-out: TIMP metallopeptidase inhibitor 1 (TIMP1), TIMP1 (gene 7076); assay: BSK_hDFCGF_TIMP1: BioMAP Diversity Plus: hDFCGF Assay for TIMP metallopeptidase inhibitor 1 (TIMP1) Biomarker Activity (AID 2283062); conditions: primary human foreskin fibroblasts; actives raise or lower the signal
Outline: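 Fibroblasts from human foreskin are treated with test chemical and harvested at 24 h. TIMP-1 is quantified by ELISA, and gain or loss of signal is scored against DMSO.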

[4] = read-out: Matrix Metallopeptidase 1 (MMP1), MMP1 (gene 4312); assay: BSK_hDFCGF_MMP1: BioMAP Diversity Plus: hDFCGF Assay for Matrix Metallopeptidase 1 (MMP1) Biomarker Activity (AID 2283064); conditions: primary human foreskin fibroblasts; actives raise or lower the signal
Outline: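 Primary human foreskin fibroblasts in the hDFCGF system were dosed with test chemical, and MMP1 was measured by ELISA 24 h later. Values come from bidirectional curve fitting against the DMSO baseline.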

[5] = read-out: Vascular cell adhesion molecule 1 (VCAM1), VCAM1 (gene 7412); assay: BSK_hDFCGF_VCAM1: BioMAP Diversity Plus: hDFCGF Assay for Vascular cell adhesion molecule 1 (VCAM1) Biomarker Activity (AID 2283065); conditions: primary human foreskin fibroblasts; actives raise or lower the signal;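 for AC50: VCAM-1 protein level quantified by ELISA after 24 h chemical exposure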
Outline: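 Cells are dosed, cultured for 24 h, then VCAM-1 is quantified by ELISA; signal increases and decreases are both fitted relative to DMSO.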

[6] = read-out: Plasminogen activator inhibitor-1 (PAI1), SERPINE1 (gene 5054); assay: BSK_hDFCGF_PAI1: BioMAP Diversity Plus: hDFCGF Assay for Plasminogen activator inhibitor-1 (PAI1) Biomarker Activity (AID 2283066); conditions: primary human foreskin fibroblasts; actives raise or lower the signal
Outline: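 Human foreskin fibroblasts in the hDFCGF system were dosed with compound for 24 h; PAI-1 was quantified by ELISA. Bidirectional curve fitting used DMSO as negative control and baseline.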

[7] = read-out: Intercellular Adhesion Molecule 1 (ICAM1), ICAM1 (gene 3383); assay: BSK_KF3CT_ICAM1: BioMAP Diversity Plus: KF3CT Assay for Intercellular Adhesion Molecule 1 (ICAM1) Biomarker Activity (AID 2283067); conditions: primary human keratinocytes with fibroblasts; actives raise or lower the signal
Outline: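 Dose the keratinocyte/fibroblast co-culture, wait 24 h, measure ICAM-1 by ELISA, then fit increases or decreases against DMSO. Cytotoxicity is checked in parallel cultures by SRB total-protein staining.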

[8] = read-out: Interferon-gamma inducible Protein 10 (IP10), CXCL10 (gene 3627); assay: BSK_KF3CT_IP10: BioMAP Diversity Plus: KF3CT Assay for Interferon-gamma inducible Protein 10 (IP10) Biomarker Activity (AID 2283068); conditions: primary human keratinocytes with fibroblasts; actives raise or lower the signal
Outline: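 ELISA read-out of IP-10 after 24 h chemical dosing of human skin primary co-culture (keratinocytes, foreskin fibroblasts). Gain or loss of signal relative to DMSO, bidirectional curve fit.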

[9] = BSK_KF3CT_SRB: Viability Assessment in the BioMAP Diversity Plus: KF3CT Assay (AID 2283069); conditions: primary human keratinocytes with fibroblasts
Outline: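 Human primary keratinocyte plus foreskin fibroblast co-culture exposed to chemicals for 24 h. Total protein measured by 0.1% sulforhodamine B staining after 10% TCA fixation, read at 560 nm; bidirectional fitting versus DMSO baseline.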

[10] = read-out: Interleukin-1 alpha (IL1a), IL1A (gene 3552); assay: BSK_KF3CT_IL1a: BioMAP Diversity Plus: KF3CT Assay for Interleukin-1 alpha (IL1a) Biomarker Activity (AID 2283070); conditions: primary human keratinocytes with fibroblasts; actives raise or lower the signal
Outline: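 Human keratinocyte plus foreskin fibroblast primary co-culture, sampled 24 h after chemical dosing. IL-1a measured by ELISA; responses fitted bidirectionally against DMSO baseline (negative control), so gain or loss of signal both count.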

[11] = read-out: TIMP metallopeptidase inhibitor 2 (TIMP2), TIMP2 (gene 7077); assay: BSK_KF3CT_TIMP2: BioMAP Diversity Plus: KF3CT Assay for TIMP metallopeptidase inhibitor 2 (TIMP2) Biomarker Activity (AID 2283071); conditions: primary human keratinocytes with fibroblasts; actives raise or lower the signal
Outline: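 Human primary keratinocyte/foreskin fibroblast co-culture dosed with chemical and sampled at 24 h. TIMP-2 levels quantified by ELISA; bidirectional fitting against DMSO negative control as baseline.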

[12] = read-out: Transforming growth factor beta 1 (TGFb1), TGFB1 (gene 7040); assay: BSK_KF3CT_TGFb1: BioMAP Diversity Plus: KF3CT Assay for Transforming growth factor beta 1 (TGFb1) Biomarker Activity (AID 2283072); conditions: primary human keratinocytes with fibroblasts; actives raise or lower the signal
Outline: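 Human keratinocyte plus foreskin fibroblast primary co-culture, dosed with chemical for 24 h. TGF-b1 quantified by ELISA. Activity fitted bidirectionally against DMSO negative control as baseline.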

[13] = read-out: C-C motif chemokine 2 (Homo sapiens) (UniProt P13500); assay: BSK_KF3CT_MCP1: BioMAP Diversity Plus: KF3CT Assay for Monocyte Chemoattractant Protein 1 (MCP1/CCL2) Biomarker Activity (AID 2283073); conditions: primary human keratinocytes with fibroblasts; actives raise or lower the signal
Outline: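 Keratinocytes and foreskin fibroblasts were co-cultured, dosed with chemical, and sampled 24 h later. MCP-1 was quantified by ELISA, and the endpoint was analyzed with bidirectional fitting using DMSO as negative control.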

[14] = read-out: Matrix Metallopeptidase 9 (MMP9), MMP9 (gene 4318); assay: BSK_KF3CT_MMP9: BioMAP Diversity Plus: KF3CT Assay for Matrix Metallopeptidase 9 (MMP9) Biomarker Activity (AID 2283074); conditions: primary human keratinocytes with fibroblasts; actives raise or lower the signal;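 for AC50: MMP9 protein level quantified by ELISA in the co-culture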
Outline: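 Keratinocyte plus foreskin fibroblast human primary skin co-culture was dosed with chemical and MMP-9 was quantified by ELISA 24 h later. Bidirectional curve fitting used DMSO as negative control and activity baseline.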

[15] = read-out: urokinase plasminogen activator (uPA), PLAU (gene 5328); assay: BSK_KF3CT_uPA: BioMAP Diversity Plus: KF3CT Assay for urokinase plasminogen activator (uPA) Biomarker Activity (AID 2283075); conditions: primary human keratinocytes with fibroblasts; actives raise or lower the signal
Outline: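 Human keratinocyte plus foreskin fibroblast primary co-culture exposed to chemical for 24 h. uPA levels were quantified by ELISA, and activity was fitted bidirectionally against a DMSO negative-control baseline.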

CD40, CD40 (gene 958) = assay: BSK_LPS_CD40: BioMAP Diversity Plus: LPS Assay for CD40 Biomarker Activity (AID 2283076); conditions: primary human HUVEC with PBMC; actives raise or lower the signal
Outline: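 CD40 signal, measured by ELISA, is fitted in both directions relative to DMSO vehicle. The system is an LPS-driven human vascular primary co-culture of endothelial cells and PBMC, sampled 24 h after compound addition.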

[16] = read-out: E-selectin (Homo sapiens) (UniProt P16581); assay: BSK_LPS_Eselectin: BioMAP Diversity Plus: LPS Assay for Eselectin Biomarker Activity (AID 2283077); conditions: primary human HUVEC with PBMC; actives raise or lower the signal
Outline: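 Signal of E-selectin, detected by ELISA, served as the endpoint; cells were umbilical vein endothelium with PBMC, read 24 h after treatment. DMSO defined baseline, and both increases and decreases were fitted.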

[17] = read-out: Interleukin-8 (IL8), CXCL8 (gene 3576); assay: BSK_LPS_IL8: BioMAP Diversity Plus: LPS Assay for Interleukin-8 (IL8) Biomarker Activity (AID 2283078); conditions: primary human HUVEC with PBMC; actives raise or lower the signal
Outline: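 Endothelial cells and PBMC from human donors are co-cultured, treated with chemicals and LPS, then assayed for IL-8 by ELISA after 24 h. Parallel SRB staining (0.1% SRB after 10% TCA fixation, 560 nm) flags cytotoxicity.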

[18] = BSK_LPS_SRB: Viability Assessment in the BioMAP Diversity Plus: LPS Assay (AID 2283079); conditions: primary human HUVEC with PBMC;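 note: total protein by sulforhodamine B absorbance as a cytotoxicity measure; measured one day after compound addition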
Outline: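 Overt cytotoxicity was gauged by sulforhodamine B total-protein staining in a primary human vascular endothelial and mononuclear cell co-culture 24 h post-dosing. Activity was fitted in both directions relative to DMSO.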

Measured: AC50

Sequence of E-selectin (Homo sapiens) (P16581 whole entry, looked up): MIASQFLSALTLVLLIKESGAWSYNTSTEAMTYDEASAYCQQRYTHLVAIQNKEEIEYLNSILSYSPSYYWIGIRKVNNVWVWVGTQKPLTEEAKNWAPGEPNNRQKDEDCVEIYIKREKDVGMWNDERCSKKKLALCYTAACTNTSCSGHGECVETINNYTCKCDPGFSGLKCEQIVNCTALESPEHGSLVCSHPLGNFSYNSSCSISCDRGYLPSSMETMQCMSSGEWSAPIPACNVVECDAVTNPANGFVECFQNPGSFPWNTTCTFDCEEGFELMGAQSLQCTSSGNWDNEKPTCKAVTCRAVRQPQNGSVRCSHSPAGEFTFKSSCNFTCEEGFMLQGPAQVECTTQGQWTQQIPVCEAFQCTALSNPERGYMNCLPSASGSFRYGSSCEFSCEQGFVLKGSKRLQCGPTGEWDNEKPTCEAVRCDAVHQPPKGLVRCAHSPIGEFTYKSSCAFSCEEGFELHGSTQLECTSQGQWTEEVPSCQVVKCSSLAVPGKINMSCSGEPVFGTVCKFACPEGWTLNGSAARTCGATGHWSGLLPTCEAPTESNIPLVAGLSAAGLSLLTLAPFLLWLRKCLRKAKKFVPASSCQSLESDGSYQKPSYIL

CCCCN(CC)c1c([N+](=O)[O-])cc(C(F)(F)F)cc1[N+](=O)[O-]
active: [1] 29.8 µM | [2] 30.1 µM | [4] 4.66 µM | [6] 31.1 µM | [8] 27.9 µM | [14] 22.1 µM | CD40, CD40 (gene 958) 34.2 µM | [16] 20 µM
inactive: all other assays above

CN1COCN(Cc2cnc(Cl)s2)C1=N[N+](=O)[O-]
not listed: [16]
inactive: all other assays above

CNC(=O)ON=C(C)SC
not listed: [16]
inactive: all other assays above

O=C(O)c1cc(Oc2ccc(C(F)(F)F)cc2Cl)ccc1[N+](=O)[O-]
not listed: [7]
inactive: all other assays above

CC(C1CC1)C(O)(Cn1cncn1)c1ccc(Cl)cc1 (stereo not drawn)
not listed: [7]
inactive: all other assays above

FC(F)C(F)(F)OCC(Cn1cncn1)c1ccc(Cl)cc1Cl (stereo not drawn)
active: [1] 23.4 µM | [6] 19.4 µM | CD40, CD40 (gene 958) 17.1 µM | [18] 20 µM
not listed: [7]
inactive: all other assays above

CCCCOC(=O)[C@@H](C)Oc1ccc(Oc2ccc(C#N)cc2F)cc1
not listed: [7]
inactive: all other assays above

COc1ccc(C(=CC(=O)N2CCOCC2)c2ccc(Cl)cc2)cc1OC
active: [6] 7.96 µM | CD40, CD40 (gene 958) 14.1 µM | [16] 10.3 µM
not listed: [7]
inactive: all other assays above

CNC(=O)ON=C(SC)C(=O)N(C)C
not listed: [7] | [16]
inactive: all other assays above

CCOC(=O)CC(SP(=O)(OC)OC)C(=O)OCC (stereo not drawn)
active: [5] 10.8 µM
not listed: [16]
inactive: all other assays above

Cc1cc(C2CC2)nc(Nc2ccccc2)n1
active: [8] 20 µM | CD40, CD40 (gene 958) 14.8 µM | [18] 24.7 µM
not listed: [16]
inactive: all other assays above

S=C1NCCN1
not listed: [7] | [16]
inactive: all other assays above

CC(=NC#N)N(C)Cc1ccc(Cl)nc1
not listed: [7]
inactive: all other assays above
